# Screening results as filed in PubChem.
# IL1B secr inh: inhibitors of inflammasome signaling (IL-1 beta secretion). THP-1 LPS/ATP IL-1B secretion, AlphaLISA, 16 h; active compounds read low. activity change, % at 57.5 µM. 360,000 tested, 4.7% active. AID 743279; in the data active = activity change below about -50%; inconclusive = mostly about -30% to -49%
#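 Secreted IL-1B measured by AlphaLISA bead assay after 16 h compound exposure of THP-1 cells; compounds (final up to 57.5 uM) added 1 h before LPS (250 ng/mL) and ATP (1.25 mM) stimulation; lower signal means less secretion.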
# TDP1 cell CPT: DT40-hTDP1 cell growth loss with CPT; chicken DT40 Tdp1-/-;hTDP1 cells + 20 nM CPT, ATP luminescence, 48 h; Potency, µM (series often up to 46.2 µM), without a hit: at the highest dose activity change, negative = growth inhibition, hits mostly inhibitors; 420,000 tested, 12% active; AID 686979; also: potency is read from the fitted curve at half-maximal effect; nearly all actives have a fitted effect of over 55% in size
#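 Cell growth measured by CellTiter-Glo luminescence after a minimum 48 h, 37 C compound exposure with 20 nM CPT in Tdp1-knockout DT40 cells stably expressing hTDP1, seeded 400/well; qHTS titration format.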
# DT40 TDP1 no CPT: qHTS for Inhibitors of human tyrosyl-DNA phosphodiesterase 1 (TDP1): qHTS in cells in absence of CPT | 420,000 tested, 15% active | DT40 Tdp1-/- hTDP1 cells, no CPT, ATP luminescence, 48 h | AID 686978, 2013 | Potency, µM (series often up to 46.2 µM), without a hit: at the highest dose activity change, negative = growth inhibition, hits mostly inhibitors; also: potency is read from the fitted curve at half-maximal effect; nearly all actives have a fitted effect of over 55% in size
#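 Camptothecin absent (DMSO only). Human TDP1-complemented DT40 knockout cells, 400 cells/well, 37 °C for minimum 48 hr; ATP measured via CellTiter-Glo, 30 min dark incubation, luminescence.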
# HT1080 IDH1KD tx: kills HT-1080 cells with IDH1 knockdown | HT-1080 IDH1 knockdown viability, ATP luminescence, 48 h | Potency, µM (highest dose often 46.1 µM), for the others: at the top dose activity, negative = toxicity, most hits filed as cytotoxic | 360,000 tested, 2% active;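 also: potency is read from the fitted curve at half-maximal effect; 0% = DMSO wells and -100% = cell-free medium wells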
#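 After a 2 h attachment period, IDH1KD HT-1080 cells took pin-transferred compound for 48 h at 37 °C; ATP-based luminescence after 10 min room-temperature reagent incubation reported viability.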
# HT1080-NT tox: kills 2HG-producing HT-1080-NT fibrosarcoma cells. Potency, µM (titrated, usually from 46.1 µM), for inactives: at the highest dose activity, negative = less viability, actives largely listed as cytotoxic. HT-1080-NT fibrosarcoma viability, CellTiter-Glo ATP luminescence, 48 h. AID 686970. 360,000 tested, 1.6% active;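 also: NT is the 2HG producing partner of a matched IDH1 knockdown line; potency is read from the fitted curve at half-maximal effect; 0% = DMSO-treated cells and -100% = media-only wells without cells; nearly all actives have a fitted effect of over 55% in size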
#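 Compounds were tested in concentration-response format on HT-1080-NT cells for 48 hours at 37 degrees C. Cell viability came from CellTiter-Glo luminescence; curves were classified by r2, response magnitude and activity.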
# Numbers without * were called inactive; ? = inconclusive; nt = no result given. Hits are enriched below; roughly 19% of the tested compounds scored in any of these assays. Unless noted, calls follow the shape of the dose curve; as a rule, active = well fitted curve in the direction sought with a large enough effect; inconclusive = small, poorly fitted or top-dose-only effect, or another doubt; inactive = no such curve, though single readings can be large; an effect the other way counts as inactive or inconclusive. Unless noted, % is scaled to controls: 0 for no effect and ±100 for the full control effect.
SMILES,IL1B secr inh,TDP1 cell CPT,DT40 TDP1 no CPT,HT1080 IDH1KD tx,HT1080-NT tox
Cc1ccc(NC(=O)CSc2nc(=O)n(Cc3cccnc3)c3c2CCC3)cc1F,nt,-24%,?,nt,nt
CCOC(=O)c1c2c(n(C)c1C)C(=O)C(=O)c1ccc(Br)cc1-2,37,1.5µM*,2.1µM*,?,?
COCC(C)n1c(C)cc(C(=O)COC(=O)c2cc(=O)[nH]c3ccccc23)c1C (centres undefined),-12,?,?,-5%,1%
Cc1ccccc1Cn1c(CN2CCC(C(=O)NCCN(C)C)CC2)cc2ccccc21,nt,3.3µM*,4.1µM*,nt,nt
CN1CCN(CCC(=O)Nc2ccccc2)CC1,14,9%,-5%,14%,17%
CNc1oc(-c2ccc(Cl)cc2)nc1C#N,13,-15%,-24%,-6%,-8%
Cc1[nH]n(-c2cccc3ccccc23)c(=O)c1C=Nc1ccc2[nH]c(=O)[nH]c2c1,22,-8%,-14%,10%,13%
C=CCn1c(SCc2cc(C(C)=O)ccc2OCC)nc2ccccc2c1=O,51,1.6µM*,0.82µM*,2.3µM*,?
COC(=O)c1cc(C)ccc1/C=C1/Cc2c(C)cc(C)cc2C1=O,-7,9.2µM*,?,-21%,5%
CCC(=O)N1c2ccccc2NC2=C(C(=O)CC(C)(C)C2)C1c1ccc(O)c(OC)c1 (centres undefined),0,-8%,4%,-4%,2%
Cc1ccc(C(=O)NCCn2cc(SCC(=O)Nc3cc(C)on3)c3ccccc32)cc1,0,?,?,-1%,0%
O=C(CNC(=O)c1ccco1)OCc1ccccc1F,-10,13%,0%,17%,-1%
Cc1cc(-c2n[nH]c(=S)n2/N=C/C(Cl)=C/c2ccccc2)n[nH]1,-97*,15µM*,13µM*,?,?
COc1ccc(C(CNC(=O)c2cc(F)c(F)c(F)c2F)N2CCOCC2)cc1 (centres undefined),-95*,?,?,-6%,-8%
Cc1ccccc1CNC(=O)Cc1ccc(NC(=O)N2CCCCc3ccccc32)cc1,nt,?,18µM*,nt,nt
Cc1nnc(N2CCC(C(=O)NC(C)C)CC2)c2nn(-c3ccc(Cl)cc3)c(C)c12,nt,8%,17%,nt,nt
COc1ccc(-n2c(=O)c(-c3ccc(Cl)cc3)nc3cnc(N4CCNCC4)nc32)cc1,nt,5.2µM*,12µM*,nt,nt
CN(C)C(=O)c1ccc(-c2cc(NCc3cccnc3)ncn2)cc1,nt,12%,4%,nt,nt
CC(=O)c1c(C)[nH]c(C(=O)OCC(=O)C(C)(C)C)c1C,22,-14%,-5%,4%,5%
COC(=O)c1cccc(CN2C(=O)C(C)Sc3ccc(C(C)=O)cc32)c1 (centres undefined),9,?,?,-5%,9%
Nc1c(Cl)cc(N=Nc2ccccc2)cc1Cl,-6,?,13µM*,?,?
CCOC(=O)/C(=N/Nc1ccc(OC)cc1)N1CCCc2ccccc21,-53*,-25%,?,-14%,-15%
Cc1cc(C)cc(OCC(=O)N/N=C/c2ccc([N+](=O)[O-])o2)c1,-64*,-89%,?,-12%,-10%
CC(C)N(C(=O)[C@H]1C[C@H](CC(=O)NCCC2=CCCCC2)C(=O)N2CCc3c([nH]c4ccc(Cl)cc34)[C@]12C)C(C)C,-22,29µM*,26µM*,-3%,-6%
COc1ccc(OC)c(NC(=O)CSc2nc3nc(C)cc(C)n3n2)c1,-11,2%,-8%,5%,18%
SMILES,IL1B secr inh,TDP1 cell CPT,DT40 TDP1 no CPT,HT1080 IDH1KD tx,HT1080-NT tox
Cc1ccccc1CN1CCNC(=O)C1CC(=O)NC1CCCCCCC1 (centres undefined),-13,?,-23%,-15%,-14%
C/C(=N/NC(=O)c1ccc(C)s1)c1cccc(NC(=O)COc2ccc(Cl)cc2Cl)c1,0,?,?,0%,9%
c1ccc(-c2nnc(CN3CCN(C(c4ccccc4)c4ccccc4)CC3)o2)cc1,-16,?,?,-1%,1%
COCCn1c(CNc2ccc(F)cc2)nnc1SCC(=O)Nc1ccc(OC)cc1OC,-9,?,-21%,0%,1%
COc1ccc2c(c1)CCC1C2CC[C@@]2(C)C(O)CCC12 (some centres undefined),nt,-21%,-3%,nt,nt
Cc1ccc(Cn2c(SCC(=O)NCc3ccccc3Cl)nc3ccsc3c2=O)cc1,nt,?,21µM*,nt,nt
O=C(CC1NCCc2ccccc21)Nc1ccccc1 (centres undefined),-8,3%,4%,4%,-18%
COc1cc(OC)c(NC(=O)C2CCN(S(=O)(=O)c3ccc4c(c3)CC(C)N4C(C)=O)CC2)cc1Cl (centres undefined),-1,21µM*,?,-3%,-3%
CCNC(=O)C1CCCN(C(=O)c2ccc(F)c(Cl)c2)CC1 (centres undefined),48,0%,-6%,3%,23%
O=C(N/C(=C/c1ccc(Cl)cc1)c1nc2ccccc2[nH]1)c1ccco1,-28,?,-13%,5%,1%
CCc1nc2ccc(C(=O)NCCOc3ccc(OC)cc3)cn2c1N(C)Cc1ccc(N(C)C)cc1,-2,23µM*,?,26%,?
COc1cccc(-c2cc(C(=O)Nc3ccc(F)cc3)[nH]n2)c1,nt,?,16µM*,nt,nt
CC(C)C(NC(=O)c1ccccc1Br)c1ccccc1 (centres undefined),-2,?,?,17%,7%
COc1ccc(/C=C2\CN(Cc3ccccc3)C/C(=C\c3ccc(OC)c(O)c3)C2=O)cc1O,-99*,5.2µM*,2.1µM*,2.3µM*,?
CCOc1ccc(C(=O)NC(=S)Nc2cccc(S(=O)(=O)NC3=NCCC3)c2)cc1,0,0.82µM*,0.82µM*,1µM*,0.46µM*
COc1ccccc1C(=O)NCCC(=O)Nc1ccc(S(=O)(=O)N2CCC(C)CC2)cc1,-1,?,-17%,-6%,-6%
C/C=C/c1cccc(-c2nc(C(=O)NC3CCC3)cc3c2[C@@H](CCO)N(S(=O)C(C)(C)C)C3)c1 (some centres undefined),nt,?,?,-3%,5%
CN(C)c1ccc(-c2csc(C(C)(O)c3ccc(F)c(F)c3)n2)cc1 (centres undefined),-13,?,?,?,?
O=C(CSc1cccc2cccnc12)N/N=C/c1ccc(F)cc1,-15,-8%,-16%,-7%,-8%
O=C(NCCNC(=O)c1ccc(-c2cc(Cl)ccc2Cl)o1)c1cnccn1,-8,?,21µM*,0%,-3%
CCCn1c(NC(=O)C2CCN(C(=O)c3ccccc3C)CC2)nc2ccccc21,-27,16µM*,?,-13%,-2%
